Assay results: PubChem BioAssay AID651820 (National Center for Advancing Translational Sciences (NCATS), 2012)
Screen size: about 340,000 compounds; about 12,000 (3.5%) were called active. About 18% were inconclusive and are not listed. Calls follow the shape of the dose curve; as a rule, active = well fitted inhibition curve with a large enough effect; inconclusive = small, poorly fitted or top-dose-only effect, or another doubt; inactive = no such curve, though single readings can be large or run the other way. Many of the other results were omitted from the sample, so actives are more common in it than they were.

Assay: qHTS Assay for Inhibitors of Hepatitis C Virus (HCV)
Conditions: Huh7.5.1 HCVcc-Cre infection, luciferase reporter, 44 h; series mostly up to 41.8 µM; activity change, negative = inhibition: at the top concentration
From the text: Hepatitis C virus (HCV) infects about 200 million people in the world. Many infected people progress to chronic liver disease including cirrhosis with a risk of developing liver cancer. To date, there is no effective vaccine for hepatitis C. Current therapy based on interferon is only effective in about half of the patients and is associated with significant adverse effects. The fraction of people with HCV who can complete a successful treatment is estimated to be no more than 10 percent. Recent development of direct-acting antivirals against HCV, such as protease and polymerase inhibitors, is promising but still requires combination with peginterferon and ribavirin for maximal efficacy. In addition, these agents are associated with high rate of resistance and many have significant side effects. Due to the lack of a culture system for infectious HCV, the search for new HCV drugs has been greatly hampered. […] High-throughput screening (HTS) with an infectious HCV system would cover the complete spectrum of potentially druggable targets in all stages of HCV lifecycle, and would have more biological relevance than other cell-based assays. Moreover, targeting several key processes in the viral life cycle may not only increase antiviral efficacy; more importantly, it may also reduce the capacity of the virus to develop resistance to the compound. The goal of this project is to identify novel HCV inhibitors as new therapies for hepatitis C, using a highly sensitive and specific assay platform which is based on a HCV infectious cell culture system established in the laboratory and adapted for high-throughput HCV drug screen. NIH Chemical Genomics Center [NCGC] NIH Molecular Libraries Probe Centers Network [MLPCN] MLPCN Grant: MH095511 Assay Submitter (PI): Jake Liang, NIDDK
The assay will start with plating 1,000 cells/well in 3 µL volume and culture for 4 h. Then 23 nL of compounds from the library collection will be added to each well, followed by adding 2.5 µL of HCVcc-Cre virus (~ 0.5 moi) and further cultured for 44 h before the luciferase assay. A volume of 4.5 µL luciferase substrates will be added to each well and the plates will be incubated at room temperature for 15 min. and then read for 15 sec. for the luciferase activity
% is scaled to controls: 0 for no effect and ±100 for the full control effect.

Row | SMILES | activity change, negative = inhibition | Potency
1 | O=C(Nc1ccc(F)c([N+](=O)[O-])c1)C1CCCO1 (centres undefined) | 0.692% (inactive) | –
2 | O=C(C[C@H]1C[C@H](C(=O)N2CCOCC2)[C@@]2(CCC3CCCC3)c3[nH]c4ccc(Cl)cc4c3CCN2C1=O)NCc1ccco1 | 43.8% (inactive) | –
3 | COc1ccc(S(=O)(=O)N2CCN(CC(=O)NCC3(N4CCOCC4)CCCCC3)CC2)cc1 | 17.9% (inactive) | –
4 | O=C1CCCCC1Sc1ccc(Cl)cc1[N+](=O)[O-] (centres undefined) | 11.8% (inactive) | –
5 | O=C(NCCc1ccc(F)cc1)c1ccc2nccnc2c1 | -8.35% (inactive) | –
6 | CCOc1cc(N2CCOCC2)c(OCC)cc1NC(=O)COc1cccc2cccnc12 | – | 7.94 µM (active)
7 | COc1ccc(-c2ccc3c(c2)C2CC3CCN2CCC#N)cc1 (centres undefined) | -2.86% [at 8.37 µM] (inactive) | –
8 | COc1ccc(S(=O)(=O)N2CCOCC2)cc1NC(=O)Cc1coc2cc(C)ccc12 | -7.25% (inactive) | –
9 | Clc1ncn(CCOc2ccccc2)c1Cl | 29% (inactive) | –
10 | Cc1cc2oc(=O)cc(-c3ccccc3)c2c(C)c1-c1ccc(OC(F)(F)F)cc1 | -14.5% [at 8.37 µM] (inactive) | –
11 | Cc1cccc(N(Cc2ccccc2)C(=O)c2cc(S(=O)(=O)N3CCOCC3)ccc2F)c1 | -3.25% (inactive) | –
12 | CC(CC(=O)O)CC(=O)NNC(=O)c1cccc(Br)c1 (centres undefined) | 7.99% (inactive) | –
13 | NC1=NC(c2ccc([N+](=O)[O-])cc2)N(c2ccc(F)cc2)C(N)=N1 (centres undefined) | 10.2% (inactive) | –
14 | CC(=O)Nc1ccc(-c2csc(NC(=O)Nc3ccccc3)n2)cc1 | – | 10 µM (active)
15 | CC(C)c1ccc(NC(=S)NNc2ccc(Cl)c(C(=O)O)c2)cc1 | 8.76% (inactive) | –
16 | CC(=O)c1cccc(-c2ccc(CN3C(CC(C)C)C(=O)N(Cc4cn(CC5CCCCC5)nn4)CCS3(=O)=O)cc2)c1 (centres undefined) | -21% [at 8.37 µM] (inactive) | –
17 | CCOC(=O)C1CCCN(C(=O)c2ccc(C)c(S(=O)(=O)N3CCCCC3)c2)C1 (centres undefined) | 21.1% (inactive) | –
18 | COc1cc(OC)cc(-c2c(-c3cccs3)c3cc(-c4ccc(OC)nc4)ccc3n2C)c1 | -8.98% (inactive) | –
19 | COc1ccc([C@@H]2[C@@H]3C(=O)N(C(C)(C)C)C(=O)[C@@H]3[C@]3(Cc4ccccc4)C(=O)N(c4cccc(Br)c4)C(=O)N23)cc1 | -3.64% (inactive) | –
20 | CN(C(=O)c1cccc(NC(=O)Cc2ccc(NC(=O)C3CCCN(C(=O)C4CC4)C3)cc2)c1)C1CC1 (centres undefined) | 0.531% (inactive) | –

Row | SMILES | activity change, negative = inhibition | Potency
21 | O=C1C[C@@H]2c3c(cccc3CN1Cc1ccccc1)C[C@@H](O)[C@H]2O | 9.7% (inactive) | –
22 | COc1cccc(CNC(=O)COc2cc(O)c3c(c2)OC(C)(C)CC3=O)c1 | – | 5.01 µM (active)
23 | O=C(Nc1cccc(-c2cscn2)c1)C1CCN(Cc2ccsc2)CC1 | 5.5% (inactive) | –
24 | CC(C#N)(NC(=O)CN1CCN(S(=O)(=O)c2cc(C(F)(F)F)ccc2Cl)CC1)C1CC1 (centres undefined) | -19.9% (inactive) | –
25 | COc1ccc(CNC(=O)C(C)n2nc(C)c3c(C)n(-c4ccccc4)nc3c2=O)c(OC)c1 (centres undefined) | -27.5% (inactive) | –
26 | CCc1noc(C)c1C(=O)N1CCCSC1=Nc1ccccc1OC | 9.92% [at 8.37 µM] (inactive) | –
27 | CC1(C)CC(N2CCN(C(c3ccccc3)c3ccccc3)CC2)=CC(=[N+]2CCCCC2)C1 | – | 3.16 µM (active)
28 | NC(=O)C1(Nc2ccc(-c3ccccc3)cc2)CCCC1 | -9.54% (inactive) | –
29 | C[C@H](CO)N1C[C@H](C)[C@@H](CN(C)S(=O)(=O)c2ccc(F)cc2)Oc2ccc(NC(=O)CCC(F)(F)F)cc2C1=O | 13.6% (inactive) | –
30 | COc1ccc(CN2C(CC(=O)Nc3cccnc3)c3ccc(C(F)(F)F)cc3S2(=O)=O)cc1 (centres undefined) | 5.53% (inactive) | –
31 | COc1ccc(OC)c(NC(=O)c2sc3nc(C)cc(C)c3c2N)c1 | 20.2% (inactive) | –
32 | O=C(CCNC(=O)c1ccccc1Cl)NN=Cc1ccco1 | 16% (inactive) | –
33 | CN(C)CCOc1ccc(Cl)cc1C(C)(C)C | 2.11% (inactive) | –
34 | CC(=O)Nc1cccc(Nc2nc(-c3cccs3)nc3ccccc23)c1 | – | 11.2 µM (active)
35 | Cc1cccc(C=CC(=O)c2ccc(Cl)cc2)c1 | -8.79% (inactive) | –
36 | O=C(/C=C/c1ccccc1)c1ccoc1 | 3.26% (inactive) | –
37 | COc1cc(C=O)c(Br)cc1OCC(=O)NCc1ccccc1 | -9.16% (inactive) | –
38 | O=C(COc1coc(CN2CCN(c3ccccc3F)CC2)cc1=O)N1CCc2ccccc21 | 13.6% [at 8.37 µM] (inactive) | –
39 | N[C@@H](Cc1ccccc1)C(=O)N1CCOCC1 | 1.81% (inactive) | –
40 | COC(=O)[C@]1(C)N[C@H](CN(C)C(=O)c2ccc(C(C)(C)C)cc2)[C@@H]2C(=O)N(C)C(=O)[C@@H]21 | -14.2% [at 8.37 µM] (inactive) | –

Row | SMILES | activity change, negative = inhibition | Potency
41 | COc1ccc2c(c1)C(=O)CC(c1ccccc1)O2 (centres undefined) | -13.2% (inactive) | –
42 | Cc1cccc(N2CCN(C(=O)c3cccc(S(=O)(=O)N4CCc5ccccc5C4)c3)CC2C)c1 (centres undefined) | – | 7.08 µM (active)
43 | COc1ccccc1/C=C/C(=O)NC(=S)N1CCOCC1 | 0.814% (inactive) | –
44 | O=C(NCCCc1ccccc1)C(=O)NCC1OCCN1S(=O)(=O)c1ccccc1 (centres undefined) | -12.1% (inactive) | –
45 | O=C(NNc1c2ccccc2nc2ccccc12)c1cc2ccccc2cc1O | – | 2.82 µM (active)
46 | CSc1ccc(/C=C2\NC(=O)NC2=O)cc1 | 23% (inactive) | –
47 | CCCCCCCCCCCCN1[C@@H](CC(C)=O)c2cc(F)cc(F)c2S1(=O)=O | 7.87% (inactive) | –
48 | O=C(NC1CCCC1)C1CCN(C(=O)Nc2cccc(Cl)c2)CC1 | -10.4% (inactive) | –
49 | CN(C(=O)CN1C(=O)NC(C)(CCc2ccccc2)C1=O)c1ccccc1 (centres undefined) | 16.1% (inactive) | –
50 | CCOCCCNCc1cc(Br)ccc1OCC | -11.4% (inactive) | –
51 | COc1ccc2[nH]c3c(c2c1)CCN1C(=O)C(CC(=O)NCCc2ccccn2)C[C@H](C(=O)N2CCOCC2)[C@@]31C (some centres undefined) | -4.93% (inactive) | –
52 | CC(C)N(Cc1nnc(-c2ccc(Cl)cc2)o1)C(=O)C1=COCCO1 | -0.237% [at 8.37 µM] (inactive) | –
53 | CCn1c(SCC(=O)NCC2CCCO2)nc2cc(S(=O)(=O)N3CCCCC3)ccc21 (centres undefined) | -16.5% (inactive) | –
54 | O=C(Nc1cccc(C(F)(F)F)c1)c1ccc(N2CCNCC2)c([N+](=O)[O-])c1 | – | 12.6 µM (active)
55 | O=C1COc2ccc(C(=O)COC(=O)c3ccccc3Cl)cc2N1 | 13.4% (inactive) | –
56 | CCOC(=O)c1cc2c(=O)n3ccccc3nc2n(CC(C)C)c1=NC(=O)c1c(-c2c(F)cccc2Cl)noc1C | – | 10 µM (active)
57 | Cn1c(=N)n(CC(O)c2cccs2)c2ccccc21 (centres undefined) | -5.72% (inactive) | –
58 | CC(c1nnc(SCC(=O)Nc2sccc2C#N)n1-c1ccc(Cl)cc1)N(C)C (centres undefined) | – | 22.4 µM (active)
59 | COc1ccccc1NS(=O)(=O)c1ccc(C)c(C(=O)NNC(=O)c2csc(N3CCOCC3)n2)c1 | -6.37% (inactive) | –
